According to PubChem BioAssay:
For some assays here: Measured potencies and affinities stand elsewhere. Active and inactive are the calls of the source.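 Rule for the calls, unless noted: active = calcium signal ratio cut to more than 3 SD under the fully stimulated control mean yet still positive, in both repeats and the primary screen; inactive = the rest.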

Experiments:
[1] = tested on: TRPC4 beta (transient receptor potential cation channel C4), mouse; experiment: activators of mouse TRPC4 channel, confirmation, cell-based, Fluo4 calcium, HEK293 TRPC4beta/mu-opioid, duplicates, 10 µM (AID 2426;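 active = fluorescence ratio normalized to control raised more than 50% in primary screen plus both repeat runs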;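 note: percent rise of integrated ratio over buffer wells lacking compound which define 0%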); conditions: Fluo4 calcium fluorescence, at 10 µM; hits give high values
[2] = tested on: transient receptor potential cation channel C4 beta (TRPC4), mouse; experiment: activators of mouse TRPC4 channel, confirmation, cell-based, second round, Fluo4, HEK293 TRPC4beta/mu-opioid, 1 µM (AID 2461;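 active = primary screen active and over 50% activation in each of two duplicate runs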;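 for activation: 0% = wells without test compound as baseline of integrated fluorescence ratio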); conditions: Fluo4 calcium fluorescence, at 1 µM; hits give high values
[3] = tested on: TRPC4 (transient receptor potential cation channel C4 beta), mouse; experiment: positive allosteric modulators of mouse TRPC4, confirmation, cell-based, second round, Fluo-4, HEK293 TRPC4beta/mu-opioid, 1 µM (AID 2554;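 active = primary screen hit whose fluorescence ratio, in both repeats, exceeds the weak agonist control mean by 3 SD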); conditions: DAMGO EC20, Fluo-4 calcium flux, at 1 µM; hits give high values
[4] = tested on: TRPC4 beta (transient receptor potential cation channel C4), mouse; experiment: positive allosteric modulators of mouse TRPC4, confirmation, cell-based, Fluo-4, HEK293 TRPC4beta/mu-opioid (AID 2555;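 active = primary screen hit whose calcium fluorescence ratio, in both repeats, exceeds the weak agonist control mean by 3 SD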); conditions: DAMGO EC20, Fluo-4 calcium flux, at 10 µM; hits give high values
[5] = biological target: Short transient receptor potential channel 4 (Mus musculus) (UniProt Q9QUQ5); experiment: inhibitors of mouse TRPC4 channel, confirmation, cell-based, Fluo4, HEK293 TRPC4beta/mu-opioid (AID 2636;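 active = calcium signal cut by more than 3 SD below the full-agonist control yet still positive, in both repeats and the earlier primary screen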); conditions: DAMGO, Fluo4 calcium flux, at 10 µM; hits give high values
Chain of Short transient receptor potential channel 4 (Mus musculus) (Q9QUQ5 whole entry, looked up): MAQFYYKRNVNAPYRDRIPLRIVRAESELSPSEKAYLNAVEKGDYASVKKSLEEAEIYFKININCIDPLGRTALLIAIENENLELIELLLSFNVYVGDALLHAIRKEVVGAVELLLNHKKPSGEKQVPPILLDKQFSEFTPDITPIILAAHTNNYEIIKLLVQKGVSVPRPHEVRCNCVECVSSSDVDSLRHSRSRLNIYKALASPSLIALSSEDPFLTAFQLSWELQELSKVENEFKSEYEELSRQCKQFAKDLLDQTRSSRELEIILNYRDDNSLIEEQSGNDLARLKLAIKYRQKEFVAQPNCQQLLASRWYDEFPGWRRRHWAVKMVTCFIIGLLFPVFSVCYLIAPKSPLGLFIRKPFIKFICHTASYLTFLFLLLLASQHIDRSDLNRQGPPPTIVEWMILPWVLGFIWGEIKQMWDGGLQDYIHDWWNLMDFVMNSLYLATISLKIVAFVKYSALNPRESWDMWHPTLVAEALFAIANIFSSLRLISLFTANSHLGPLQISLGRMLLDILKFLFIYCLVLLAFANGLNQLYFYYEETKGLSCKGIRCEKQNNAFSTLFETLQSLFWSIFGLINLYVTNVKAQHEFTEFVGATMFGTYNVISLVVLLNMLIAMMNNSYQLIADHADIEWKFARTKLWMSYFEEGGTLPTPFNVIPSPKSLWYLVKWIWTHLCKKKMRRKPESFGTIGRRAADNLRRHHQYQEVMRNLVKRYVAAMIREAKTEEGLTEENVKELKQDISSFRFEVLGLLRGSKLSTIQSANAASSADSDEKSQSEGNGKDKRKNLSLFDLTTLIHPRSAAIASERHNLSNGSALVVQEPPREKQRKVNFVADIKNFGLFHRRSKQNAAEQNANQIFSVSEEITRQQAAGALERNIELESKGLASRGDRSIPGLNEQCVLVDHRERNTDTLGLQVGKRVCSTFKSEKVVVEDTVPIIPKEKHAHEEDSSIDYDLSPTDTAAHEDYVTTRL

[6] = biological target: Short transient receptor potential channel 4 (Mus musculus) (UniProt Q9QUQ5); experiment: inhibitors of mouse TRPC4 channel, confirmation, cell-based, second round, Fluo4, HEK293 TRPC4beta/mu-opioid, 1 µM (AID 2637); conditions: Fluo4 calcium flux, DAMGO, at 1 µM; hits give high values
[7] = biological target: Short transient receptor potential channel 4 (Mus musculus) (UniProt Q9QUQ5); experiment: TRPC4 positive allosteric modulators, dose response, cell-based, HEK293 TRPC4/mu-opioid, Fluo-4 calcium, EC20 DAMGO (AID 434941;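 active = earlier screen potentiator hit that boosts the TRPC4 ion channel at some dose, with a dose response; inactive = no potentiation, no dose response, or not a prior hit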;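 note: calcium entry triggered by an EC20 dose of DAMGO at the co-expressed mu-opioid receptor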)
[8] = biological target: Short transient receptor potential channel 4 (Mus musculus) (UniProt Q9QUQ5); experiment: mouse TRPC4 channel inhibitors, dose response, cell-based, HEK293 TRPC4/mu-opioid, Fluo-4 calcium (AID 434942;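 active = primary screen inhibitor hit that blocks the TRPC4 channel at some tested dose, yielding a dose curve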)
[9] = biological target: Short transient receptor potential channel 6 (Mus musculus) (UniProt Q61143); experiment: inhibition of mouse TRPC6 channel, confirmation, selectivity assay for TRPC4 inhibitor project, cell-based, HEK293, membrane potential dye, duplicate (AID 434948;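 active = active in primary screen and both duplicates, each dropping signal beyond three positive-control SD with fluorescence still positive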); conditions: HEK293 TRPC6, membrane potential dye fluorescence, at 10 µM; inhibition: hits give high values, stimulated with maximal-effect acetylcholine unless noted; outcome: stimulated with maximal-effect acetylcholine unless noted
Chain of Short transient receptor potential channel 6 (Mus musculus) (Q61143 whole entry, looked up): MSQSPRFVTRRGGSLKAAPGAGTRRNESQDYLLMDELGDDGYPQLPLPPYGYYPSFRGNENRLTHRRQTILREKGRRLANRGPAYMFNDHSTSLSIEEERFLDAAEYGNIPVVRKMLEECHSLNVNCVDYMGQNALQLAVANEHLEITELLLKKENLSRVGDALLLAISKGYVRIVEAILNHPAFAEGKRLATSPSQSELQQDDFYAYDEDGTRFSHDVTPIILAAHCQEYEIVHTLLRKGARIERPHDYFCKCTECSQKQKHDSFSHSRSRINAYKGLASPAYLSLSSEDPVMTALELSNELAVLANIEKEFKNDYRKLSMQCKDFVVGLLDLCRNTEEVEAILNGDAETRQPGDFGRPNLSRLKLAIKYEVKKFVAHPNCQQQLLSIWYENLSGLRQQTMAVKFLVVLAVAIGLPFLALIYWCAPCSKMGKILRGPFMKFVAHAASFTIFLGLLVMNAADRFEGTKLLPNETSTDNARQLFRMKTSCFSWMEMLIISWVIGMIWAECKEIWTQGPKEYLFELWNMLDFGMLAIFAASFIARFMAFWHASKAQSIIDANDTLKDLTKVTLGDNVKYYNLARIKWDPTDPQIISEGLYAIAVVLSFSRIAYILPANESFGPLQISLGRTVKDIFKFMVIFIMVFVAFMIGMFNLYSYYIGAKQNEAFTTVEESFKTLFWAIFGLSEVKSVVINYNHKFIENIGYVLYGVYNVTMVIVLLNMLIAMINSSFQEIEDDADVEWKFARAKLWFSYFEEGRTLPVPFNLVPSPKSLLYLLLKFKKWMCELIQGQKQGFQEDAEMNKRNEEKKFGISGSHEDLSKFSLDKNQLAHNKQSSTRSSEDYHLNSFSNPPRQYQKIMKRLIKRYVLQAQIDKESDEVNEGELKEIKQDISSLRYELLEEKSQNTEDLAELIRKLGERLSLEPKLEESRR

[10] = biological target: Short transient receptor potential channel 6 (Mus musculus) (UniProt Q61143); experiment: activation of mouse TRPC6 channel, confirmation, selectivity assay for TRPC4 activator project, cell-based, HEK293, membrane potential dye, duplicate (AID 434950;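 active = membrane potential signal rise above negative control mean plus 3 SD in both duplicates, also active in the earlier TRPC4 screen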;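 for activation: 0% = buffer only wells and 100% = acetylcholine maximal-effect wells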); conditions: HEK293 TRPC6, membrane potential fluorescence, at 10 µM; hits give high values
[11] = biological target: Short transient receptor potential channel 6 (Mus musculus) (UniProt Q61143); experiment: TRPC6 potentiation by TRPC4 potentiator hits, confirmation, selectivity assay for TRPC4 potentiator project, HEK293 cells, membrane potential dye, duplicate (AID 434952;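 active = compound raising the membrane signal above positive-control mean plus 3 SD in both repeats, and a primary screen hit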); conditions: HEK293 TRPC6, membrane potential dye fluorescence, at 10 µM; maximal acetylcholine added after compound unless noted
[12] = biological target: Short transient receptor potential channel 4 (Mus musculus) (UniProt Q9QUQ5); experiment: calcium flux activators in TRPC4/5HT1a cells, counter-screen for TRPC4 activator project, cell-based, second counter screen, HEK293 TRPC4/5HT1a, Fluo-4 (AID 434977;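 active = calcium signal rise above buffer-control mean plus 5 SD in both duplicates, and also a hit in the primary screen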;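 for activation: plate controls were assay buffer for no effect and maximal serotonin response for full effect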); conditions: Fluo-4 calcium flux, at 10 µM; hits give high values
[13] = calcium flux inhibitors in TRPC4/5HT1a cells, confirmation, counter-screen for TRPC4 inhibitor project, cell-based, second counter screen, HEK293 TRPC4/5HT1a, Fluo-4 (AID 434978;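 active = primary screen active whose calcium signal fell more than 3 SD beyond the full-serotonin control mean in both duplicate plates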;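 note: serotonin given first at submaximal then at maximal dose after compound preincubation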); conditions: Fluo-4 calcium flux, at 10 µM; inhibition: hits give high values, serotonin added to trigger calcium flux unless noted; outcome: serotonin added to trigger calcium flux unless noted
[14] = tested on: TRPC4 (mouse), co-expressed with 5HT1a in HEK293; experiment: calcium flux potentiators in TRPC4/5HT1a cells, confirmation, counter-screen for TRPC4 potentiator project, cell-based, second counter screen, HEK293 TRPC4/5HT1a, Fluo-4 (AID 434979;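 active = signal rise over 3 SD above mean of control wells given weak agonist, in both repeats and first screen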); conditions: Fluo-4 calcium flux, at 10 µM; outcome: serotonin added at its EC20 dose unless noted; potentiation: hits give high values, serotonin added at its EC20 dose unless noted
[15] = calcium flux activation in mu-opioid HEK293 cells, confirmation, counter-screen for TRPC4 activator project, cell-based, HEK293 mu-opioid receptor line (AID 449723;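 active = hit in primary screen, with calcium signal over 5 SD above buffer well mean in both duplicates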;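 note: counter screen cells carry the mu-opioid receptor alone and lack TRPC4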); conditions: Fluo-4 calcium fluorescence, at 10 µM; hits give high values
[16] = calcium flux enhancement in mu-opioid HEK293 cells, confirmation, counter-screen for TRPC4 allosteric potentiator project, cell-based, HEK293 mu-opioid receptor line (AID 449724;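 active = calcium signal rise more than 3 SD above the low-dose agonist control mean, in both duplicate plates and the primary screen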); conditions: Fluo-4 calcium flux, at 10 µM; compound added before EC20 DAMGO stimulus unless noted
[17] = thallium flux activation in parental CHO cells, counter-screen for KCNQ1 potentiator project (AID 493006;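 active = duplicate-averaged activation above buffer control mean plus 5 SD of those controls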;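 for activation: fluorescence ratio of max minus min over baseline after K+ and Tl+ depolarization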); conditions: parental CHO-K1 cells, FluxOR thallium flux, at 10 µM; hits give high values

CCC(=O)OC1(c2cccc(C)c2)CC(C)N(C)CC1C (configuration not stated)
active: activation [1] 79% | activation [10] 74.5%
inactive: outcome [2] | outcome [3] | outcome [4] | outcome [5] | outcome [6] | outcome [7] | outcome [8] | outcome [9] inactive [setting not given] | outcome [11] inactive [setting not given] | outcome [12] | outcome [13] inactive [setting not given] | outcome [14] inactive [setting not given] | outcome [15] | outcome [16] inactive [setting not given]

Cn1c(N2CCNCC2)nc2ccccc21
active: activation [1] 117% | activation [2] 92% | activation [10] 31.5% | activation [12] 34.7%
inactive: outcome [3] | outcome [4] | outcome [5] | outcome [6] | outcome [7] | outcome [8] | outcome [9] | outcome [11] | outcome [13] | outcome [14] | outcome [15] | outcome [16]

c1ccc2sc(C3CCCNC3)nc2c1 (configuration not stated)
active: activation [1] 170% | activation [2] 115% | activation [10] 44% | activation [12] 95.3%
inactive: outcome [3] | outcome [4] | outcome [5] | outcome [6] | outcome [7] | outcome [8] | outcome [9] | outcome [11] | outcome [13] | outcome [14] | outcome [15] | outcome [16]

CCC1(C)CC(CCNCc2ccc(N(C)C)cc2)(c2ccc(F)cc2)CCO1 (configuration not stated)
active: activation [1] 184%
inactive: outcome [2] | outcome [3] | outcome [4] | outcome [5] | outcome [6] | outcome [7] | outcome [8] | outcome [9] | outcome [10] | outcome [11] | outcome [12] | outcome [13] | outcome [14] | outcome [15] | outcome [16]

Clc1ccc2sc(C3CCNCC3)nc2c1
inactive: outcome [3] | outcome [4] | outcome [5] | outcome [6] | outcome [7] | outcome [8] | outcome [9] | outcome [10] | outcome [11] | outcome [13] | outcome [14] | outcome [15] | outcome [16]
active: activation [1] 210% | activation [2] 166% | activation [12] 82.6%

CN1CCN(c2ccc([N+](=O)[O-])c3cccnc23)CC1
inactive: outcome [5] | outcome [6] | outcome [7] | outcome [8] | outcome [9] | outcome [10] | outcome [11] | outcome [13] | outcome [15] | outcome [16]
active: activation [1] 85% | activation [2] 78% | potentiation [3] 33% | potentiation [4] 26% | activation [12] 25.7% | potentiation [14] 16.9%

c1ccc2sc(N3CCNCC3)nc2c1
active: activation [1] 97% | activation [2] 78% | activation [10] 29.5% | activation [12] 51.8%
inactive: outcome [3] | outcome [4] | outcome [5] | outcome [6] | outcome [7] | outcome [8] | outcome [9] | outcome [11] | outcome [13] | outcome [14] | outcome [15] | outcome [16]

CCOC(=O)C1(c2ccccc2)CCN(CCC(=O)Nc2ccccc2OC)CC1
active: activation [1] 70% | activation [10] 62%
inactive: outcome [2] | outcome [3] | outcome [4] | outcome [5] | outcome [6] | outcome [7] | outcome [8] | outcome [9] inactive [setting not given] | outcome [11] inactive [setting not given] | outcome [12] | outcome [13] inactive [setting not given] | outcome [14] inactive [setting not given] | outcome [15] | outcome [16] inactive [setting not given]

CN(C)C(CNC(=O)Cc1c(Cl)cccc1Cl)c1ccccc1 (configuration not stated)
inactive: outcome [3] | outcome [4] | outcome [5] | outcome [6] | outcome [7] | outcome [8] | outcome [9] | outcome [11] | outcome [12] | outcome [13] | outcome [14] | outcome [15] | outcome [16]
active: activation [1] 148% | activation [2] 86% | activation [10] 57.5%

COc1ccc(C2NCCc3[nH]cnc32)cc1 (configuration not stated)
active: activation [1] 220% | activation [2] 68% | activation [12] 49.5%
inactive: outcome [3] | outcome [4] | outcome [5] | outcome [6] | outcome [7] | outcome [8] | outcome [9] | outcome [10] | outcome [11] | outcome [13] | outcome [14] | outcome [15] | outcome [16]

Cc1ccc(C[n+]2c(-c3ccc(C)cc3)cc(-c3ccc(C)cc3)cc2-c2ccc(C)cc2)cc1
active: activation [1] 152% | activation [12] 48.5% | activation [15] 19.8% | activation [17] 142%
inactive: outcome [2] | outcome [3] | outcome [4] | outcome [5] | outcome [6] | outcome [7] | outcome [8] | outcome [9] | outcome [10] | outcome [11] | outcome [13] | outcome [14] | outcome [16]

Nc1ncnc2c1ccn2[C@@H]1O[C@H](CO)[C@@H](O)[C@H]1O
inactive: outcome [17]

CN(C)C1(CNC(=O)Nc2ccc(Cl)c(Cl)c2)CCCCC1
active: activation [1] 229% | activation [2] 64% | activation [12] 29.4% | activation [15] 42.7%
inactive: outcome [3] | outcome [4] | outcome [5] | outcome [6] | outcome [7] | outcome [8] | outcome [9] | outcome [10] | outcome [11] | outcome [13] | outcome [14] | outcome [16]

O=C(CCCN1CCC2(CC1)C(=O)NCN2c1ccccc1)c1ccc(F)cc1
active: activation [1] 193% | activation [10] 39.5% | activation [12] 86.7% | activation [15] 48% | activation [17] 336%
inactive: outcome [2] | outcome [3] | outcome [4] | outcome [5] | outcome [6] | outcome [7] | outcome [8] | outcome [9] | outcome [11] | outcome [13] | outcome [14] | outcome [16]

CCN(CC)c1ccc(/C=C/[N+](=O)[O-])cc1
active: activation [1] 96% | activation [10] 906% | activation [12] 67.9% | activation [15] 113%
inactive: outcome [2] | outcome [3] | outcome [4] | outcome [5] | outcome [6] | outcome [7] | outcome [8] | outcome [9] | outcome [11] | outcome [13] | outcome [14] | outcome [16]
